# SARS PLpro yeast – blocks SARS-CoV papain-like protease in a yeast assay. S. cerevisiae expressing SARS-CoV PLpro, growth rescue. Potency, µM (series often up to 32.9 µM), hits mostly activators. actives 0.19% (n = 330,000); calls by dose curve; also: nearly all actives have a fitted effect of over 55% in size
# Pf growth 96h – P. falciparum growth inhibition at 96 hours. AID 504834. actives 6.9% (n = 320,000). P. falciparum luciferase reporter growth, 96 h. Potency, µM (titrated, usually from 28.7 µM), actives largely listed as inhibitors
#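 P. falciparum expressing integrated firefly luciferase grown in erythrocytes (2% hematocrit, 0.05% parasitemia final) with compounds for 96 hours at 37 C, 5% CO2. Growth inhibition read as loss of luminescence after adding luciferase detection reagent.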
# Pf growth 48h – P. falciparum growth inhibition at 48 hours (one generation) | Potency, µM (highest dose often 28.7 µM), most hits filed as inhibitors | P. falciparum luciferase growth in erythrocytes, 48 h | AID 504832 | actives 5.9% (n = 310,000)
#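 Cell-based growth assay: transgenic P. falciparum expressing firefly luciferase, cultured in red cells within RPMI 1640 containing 0.5% w/v Albumax, 24 mM bicarbonate and gentamycin. A drop in luciferase activity indicates inhibition.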
# Cycloheximide cs – counter-screen hit for Shiga toxin inhibitors, cycloheximide | cell reporter, cycloheximide protein synthesis inhibition counterscreen | max response, % | actives 12% (n = 300,000); in the data active = max response mostly above about 13%, no sharp cut-off; inactive = mostly below about 14%; also: read at 38.3 µM for the half of the compounds with a filed dose
# NS1 function inh – influenza NS1 inhibition; Potency, µM (titrated, usually from 46.1 µM); actives 0.4% (n = 270,000); AID 2326; calls by dose curve; also: actives are rising curves; nearly all actives have a fitted effect of over 50% in size
#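 A cell-based growth assay was used: compounds that relieve NS1-induced slow growth of budding yeast raise OD600. Assay medium was yeast nitrogen base with ammonium sulphate and -URA supplement, pH 6.0, with 2% galactose.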
# Shiga inhibitor – inhibitors of Shiga toxin in Vero cells; actives 9.2% (n = 290,000); inhibition, % at 38.7 µM; AID 2315; Vero cells, Shiga toxin protein synthesis inhibition reporter; in the data active = inhibition mostly above about 28%, no sharp cut-off; inactive = mostly below about 43%
# Numbers stand for hits; - = inactive; ? = inconclusive; . = not tested or not shown; + = active, no number; [ ] = another dose, or the depositor's remark. Compounds with a hit are over-represented: about 21% of the library has one in this group of screens. Unless noted, calls follow the shape of the dose curve; as a rule, active = well fitted inhibition curve with a large enough effect; inconclusive = small, poorly fitted or top-dose-only effect, or another doubt; inactive = no such curve, though single readings can be large or run the other way.
SMILES,SARS PLpro yeast,Pf growth 96h,Pf growth 48h,Cycloheximide cs,NS1 function inh,Shiga inhibitor
CCc1nnc(NC(=O)c2cccc(OC)c2)s1,-,?,-,42,-,65
Cc1csc2c(=O)sc(NC(=O)c3ccc(F)cc3Cl)nc12,-,-,-,-,-,-
COc1ccc(NC(=O)CCC(=O)NCc2ccco2)c([N+](=O)[O-])c1,-,-,-,-,-,-
Cc1cccc(CC(=O)Nc2ccc(C(=O)N3CCOCC3)cc2)c1,-,2.3µM,-,-,-,-
CCOCc1nnc(NC(=O)c2cc(OC)cc(OC)c2)s1,-,-,-,-,-,-
COc1ccc(-c2cc3ccc(OC(C)C(=O)O)cc3oc2=O)cc1 (stereo unspecified),.,?,-,13,-,-
N#Cc1ccc(CN2CCN(C(=O)C3CC(=O)N(c4ccccc4F)C3)CC2)cc1 (stereo unspecified),-,.,.,.,.,.
COc1cccc(/C=C2/CN(C)CC3=C2OC(N)=C(C#N)C3c2cccc(OC)c2)c1 (stereo unspecified),-,?,13µM,-,-,-
CSc1nc(C)cc(Oc2ccccc2)n1,-,-[5.75 µM],-,-,-,-
CCOC(=O)CN1N=C(/C=C/c2ccc(OCC)cc2)CCC1=O,-,?,-,30,.,-
CC(C)(O)[C@H](O)Cc1cc2ccc(=O)oc2cc1O[C@@H]1O[C@H](CO)[C@@H](O)[C@H](O)[C@H]1O,-,.,.,.,.,.
Cc1ccc(C(=O)OCC(=O)NC2CCCC2)cc1C,-,-,-,22,-,54
COc1ccccc1N1CCN(C(=O)c2ccccc2Oc2ccccc2)CC1,-,?,13µM,-,-,-
Cn1nc(C(=O)OCC(=O)NCc2ccc(Cl)cc2)c2ccccc2c1=O,-,.,.,.,.,.
Cc1ccccc1NC(=O)Cc1nc(COC(=O)CC(C)c2ccccc2)cs1 (stereo unspecified),-,?,?,.,.,.
CC(=O)c1cccc(NS(=O)(=O)c2ccc(-c3cc(C)no3)s2)c1,-,-,-,-,-,-
Cc1nc2oc3ccc(Cl)cc3c(=O)c2cc1C(=O)O,-,-,-,-,-,-
Cc1cc(C)nc(Sc2nc(Cl)nc(N(c3ccccc3)c3ccccc3)n2)n1,-,.,?,-,-,-
CC[N+](CC)(CC)CCOc1ccc(/C=C/c2ccccc2)cc1,-,0.74µM,0.29µM,.,.,.
O=C1NC(=O)N(Cc2ccccc2)C(=O)/C1=C\c1ccco1,-,-,-,-,.,-
Cc1cccc(NC(=O)c2cn(-c3ccccc3)nc2-c2ccccc2)c1,-,13µM,-,13,-,-
COc1ccccc1NC(C)=O,-,-,-,-,-,-
CN(CCC1CCCCO1)C(=O)CCc1nnc(CCc2ccccc2)o1 (stereo unspecified),-,-,-,32.0,-,46.7
COCCCN=C1NN=C(c2cc(C)n(Cc3ccccc3Cl)c2C)CS1,-,?,?,22,.,45
COc1ccc(/C=C/c2onc(C)c2S(=O)(=O)N2CCC(C(=O)N3CCC(C)CC3)CC2)cc1,-,?,?,-,-,-
SMILES,SARS PLpro yeast,Pf growth 96h,Pf growth 48h,Cycloheximide cs,NS1 function inh,Shiga inhibitor
COc1cc2c(cc1OC)CN(C1CC(=O)N(c3c(C)cccc3C)C1=O)CC2 (stereo unspecified),-,?,6.6µM,-,.,-
CN(CC(=O)NC1CCCCCCC1)S(=O)(=O)c1cnc[nH]1,-,-,-,-,.,-
O=C(Cc1ccc(NC2=NC3CS(=O)(=O)CC3S2)cc1)N1CCN(c2ccc(F)cc2)CC1 (stereo unspecified),-,12µM,-,-,-,-
S=C(Nc1ccc(Cl)cc1)NC1CCCCC1,-,-,?,40.8,-,67.6
FC(F)(F)c1ccccc1C1C2=C(Nc3ncnn31)c1ccccc1CCC2 (stereo unspecified),-,.,?,-,-,-
COc1ccccc1OCCCOc1c(C)cc(C)cc1Br,-,?,?,-,-,-
Cc1ccc(S(=O)(=O)NCC(=O)OCC(=O)NC2CCCCC2)cc1,-,.,.,.,.,.
Cc1ccc(S(=O)(=O)NCCN=C(CN2CCCC2)NS(=O)(=O)c2ccc(C)cc2)cc1,-,-,?,-,-,-
Cc1ccc(C(=O)NCC(=O)OCc2csc(-c3ccccc3)n2)cc1,-,-,-,36,-,70
CCOc1ccc(N2C(=O)CC(NCCNc3ccc([N+](=O)[O-])cn3)C2=O)cc1 (stereo unspecified),-,0.83µM,-,-,-,-
CCOCCCNC(=O)c1cccc(OC2CCN(S(C)(=O)=O)CC2)c1,-,-,-,30,-,35
CN(Cc1ccccc1)c1ncnc2sccc12,-,-,-,-,-,-
CN(C)/C=C/C(=O)c1cccc(Cl)c1,-,-,-,16.5,-,-
CC(C)n1nccc1N(Cc1ccc(Cl)cc1)S(=O)(=O)c1ccccc1,-,?,?,-,-,-
COc1ccc(N(CC(=O)NCc2ccc(C)cc2)S(=O)(=O)c2c(C)[nH]c(=O)[nH]c2=O)cc1,-,4.7µM,-,-,-,-
O=C(O)CN1C(=O)C2C3CC(C2C1=O)C1C(c2ccc(F)cc2)c2sc(=O)[nH]c2SC31 (stereo unspecified),-,-,-,-,.,-
COc1ccccc1NC(=O)Nc1nc(C(C)(C)C)cs1,-,?,?,21,.,-
Cc1ccc(CNC(=O)CNC(=O)[C@@H]2Cc3ccccc3CN2C(=O)OC(C)(C)C)cc1,-,-,?,-,-,-
Cc1cc(N)n(-c2ncnc3scc(-c4ccc(Cl)cc4)c23)n1,-,?,?,-,-,-
O=C(COc1coc(CN2CCN(c3ccccc3)CC2)cc1=O)NC1CCCC1,-,?,?,.,.,.
CN1CCN(c2cc(C(F)(F)F)nc3ccc(F)cc23)CC1,-,-,?,-,-,-
O=C(O)COCc1nc2ccccc2s1,-,-,-,-,-,-
COc1ccc(C2C(C(=O)O)CC(=O)N2c2ccc(OC)cc2)cc1 (stereo unspecified),-,?,-,-,-,-
CC(=O)Nc1ccc(C(=O)Nc2ccc(S(=O)(=O)N3CCOCC3)cc2)cc1,-,8.3µM,?,16,-,-
CCCn1c(C(CO)Nc2nc(-c3cccc(Br)c3)cs2)nc2ccccc21 (stereo unspecified),-,5.9µM,?,-,-,-
COc1ccc(-c2nc(-c3ccncc3)no2)cc1OC,-,?,.,48,-,79
Cc1c(Cl)cccc1NC(=O)CSc1nccn1C,-,?,-,-,-,-
Cc1cc(C)cc(NC(=O)N2CCCN(c3ncccc3[N+](=O)[O-])CC2)c1,-,?,?,-,-,-
O=C(N/N=C/c1ccccc1OCc1ccccc1)c1cccs1,-,-,-,42,-,+

# Screens from PubChem.
